Measured values published in the supplement of paper PMC12067093, “Discovery and optimisation of a covalent ligand for TRIM25 and its application to targeted protein ubiquitination” (Chemical Science, 2025).
Of roughly 21,000 targets only a part is listed; those with the largest changes were picked by preference.

Compound: Cc1cc(ccc1-c1ccccc1)C(=O)N1CCCN(CC1)C(=O)CCl [compound 10]
Assay: probe-labelled cysteine peptide fold change vs DMSO (competition) (log2 fold change); higher = less target engagement (more negative = stronger competition)
Conditions: THP-1, incubation time: 4 h
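Also: competitive profiling in live THP-1 cells: cysteine peptides tagged with an iodoacetamide desthiobiotin (IA-DTB) probe, intensity after compound treatment relative to DMSO-treated cells.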

Sequence of UniProt Q13740 (Q13740 whole entry, looked up): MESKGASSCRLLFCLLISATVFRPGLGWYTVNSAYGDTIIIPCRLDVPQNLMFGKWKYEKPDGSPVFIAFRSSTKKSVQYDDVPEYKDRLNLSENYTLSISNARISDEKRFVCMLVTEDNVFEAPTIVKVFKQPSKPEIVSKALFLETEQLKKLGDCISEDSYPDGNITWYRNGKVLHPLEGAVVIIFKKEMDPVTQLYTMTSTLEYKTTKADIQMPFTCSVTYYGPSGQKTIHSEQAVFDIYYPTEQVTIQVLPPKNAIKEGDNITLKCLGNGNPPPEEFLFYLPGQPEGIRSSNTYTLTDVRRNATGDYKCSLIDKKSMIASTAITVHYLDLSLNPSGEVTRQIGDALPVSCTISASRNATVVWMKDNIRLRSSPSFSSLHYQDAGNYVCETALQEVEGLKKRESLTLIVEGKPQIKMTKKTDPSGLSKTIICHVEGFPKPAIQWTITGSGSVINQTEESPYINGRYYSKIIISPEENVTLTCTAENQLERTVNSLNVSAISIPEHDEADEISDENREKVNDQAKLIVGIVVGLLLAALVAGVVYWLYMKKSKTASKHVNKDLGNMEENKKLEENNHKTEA
Sequence of UniProt Q13315 (Q13315 whole entry, looked up): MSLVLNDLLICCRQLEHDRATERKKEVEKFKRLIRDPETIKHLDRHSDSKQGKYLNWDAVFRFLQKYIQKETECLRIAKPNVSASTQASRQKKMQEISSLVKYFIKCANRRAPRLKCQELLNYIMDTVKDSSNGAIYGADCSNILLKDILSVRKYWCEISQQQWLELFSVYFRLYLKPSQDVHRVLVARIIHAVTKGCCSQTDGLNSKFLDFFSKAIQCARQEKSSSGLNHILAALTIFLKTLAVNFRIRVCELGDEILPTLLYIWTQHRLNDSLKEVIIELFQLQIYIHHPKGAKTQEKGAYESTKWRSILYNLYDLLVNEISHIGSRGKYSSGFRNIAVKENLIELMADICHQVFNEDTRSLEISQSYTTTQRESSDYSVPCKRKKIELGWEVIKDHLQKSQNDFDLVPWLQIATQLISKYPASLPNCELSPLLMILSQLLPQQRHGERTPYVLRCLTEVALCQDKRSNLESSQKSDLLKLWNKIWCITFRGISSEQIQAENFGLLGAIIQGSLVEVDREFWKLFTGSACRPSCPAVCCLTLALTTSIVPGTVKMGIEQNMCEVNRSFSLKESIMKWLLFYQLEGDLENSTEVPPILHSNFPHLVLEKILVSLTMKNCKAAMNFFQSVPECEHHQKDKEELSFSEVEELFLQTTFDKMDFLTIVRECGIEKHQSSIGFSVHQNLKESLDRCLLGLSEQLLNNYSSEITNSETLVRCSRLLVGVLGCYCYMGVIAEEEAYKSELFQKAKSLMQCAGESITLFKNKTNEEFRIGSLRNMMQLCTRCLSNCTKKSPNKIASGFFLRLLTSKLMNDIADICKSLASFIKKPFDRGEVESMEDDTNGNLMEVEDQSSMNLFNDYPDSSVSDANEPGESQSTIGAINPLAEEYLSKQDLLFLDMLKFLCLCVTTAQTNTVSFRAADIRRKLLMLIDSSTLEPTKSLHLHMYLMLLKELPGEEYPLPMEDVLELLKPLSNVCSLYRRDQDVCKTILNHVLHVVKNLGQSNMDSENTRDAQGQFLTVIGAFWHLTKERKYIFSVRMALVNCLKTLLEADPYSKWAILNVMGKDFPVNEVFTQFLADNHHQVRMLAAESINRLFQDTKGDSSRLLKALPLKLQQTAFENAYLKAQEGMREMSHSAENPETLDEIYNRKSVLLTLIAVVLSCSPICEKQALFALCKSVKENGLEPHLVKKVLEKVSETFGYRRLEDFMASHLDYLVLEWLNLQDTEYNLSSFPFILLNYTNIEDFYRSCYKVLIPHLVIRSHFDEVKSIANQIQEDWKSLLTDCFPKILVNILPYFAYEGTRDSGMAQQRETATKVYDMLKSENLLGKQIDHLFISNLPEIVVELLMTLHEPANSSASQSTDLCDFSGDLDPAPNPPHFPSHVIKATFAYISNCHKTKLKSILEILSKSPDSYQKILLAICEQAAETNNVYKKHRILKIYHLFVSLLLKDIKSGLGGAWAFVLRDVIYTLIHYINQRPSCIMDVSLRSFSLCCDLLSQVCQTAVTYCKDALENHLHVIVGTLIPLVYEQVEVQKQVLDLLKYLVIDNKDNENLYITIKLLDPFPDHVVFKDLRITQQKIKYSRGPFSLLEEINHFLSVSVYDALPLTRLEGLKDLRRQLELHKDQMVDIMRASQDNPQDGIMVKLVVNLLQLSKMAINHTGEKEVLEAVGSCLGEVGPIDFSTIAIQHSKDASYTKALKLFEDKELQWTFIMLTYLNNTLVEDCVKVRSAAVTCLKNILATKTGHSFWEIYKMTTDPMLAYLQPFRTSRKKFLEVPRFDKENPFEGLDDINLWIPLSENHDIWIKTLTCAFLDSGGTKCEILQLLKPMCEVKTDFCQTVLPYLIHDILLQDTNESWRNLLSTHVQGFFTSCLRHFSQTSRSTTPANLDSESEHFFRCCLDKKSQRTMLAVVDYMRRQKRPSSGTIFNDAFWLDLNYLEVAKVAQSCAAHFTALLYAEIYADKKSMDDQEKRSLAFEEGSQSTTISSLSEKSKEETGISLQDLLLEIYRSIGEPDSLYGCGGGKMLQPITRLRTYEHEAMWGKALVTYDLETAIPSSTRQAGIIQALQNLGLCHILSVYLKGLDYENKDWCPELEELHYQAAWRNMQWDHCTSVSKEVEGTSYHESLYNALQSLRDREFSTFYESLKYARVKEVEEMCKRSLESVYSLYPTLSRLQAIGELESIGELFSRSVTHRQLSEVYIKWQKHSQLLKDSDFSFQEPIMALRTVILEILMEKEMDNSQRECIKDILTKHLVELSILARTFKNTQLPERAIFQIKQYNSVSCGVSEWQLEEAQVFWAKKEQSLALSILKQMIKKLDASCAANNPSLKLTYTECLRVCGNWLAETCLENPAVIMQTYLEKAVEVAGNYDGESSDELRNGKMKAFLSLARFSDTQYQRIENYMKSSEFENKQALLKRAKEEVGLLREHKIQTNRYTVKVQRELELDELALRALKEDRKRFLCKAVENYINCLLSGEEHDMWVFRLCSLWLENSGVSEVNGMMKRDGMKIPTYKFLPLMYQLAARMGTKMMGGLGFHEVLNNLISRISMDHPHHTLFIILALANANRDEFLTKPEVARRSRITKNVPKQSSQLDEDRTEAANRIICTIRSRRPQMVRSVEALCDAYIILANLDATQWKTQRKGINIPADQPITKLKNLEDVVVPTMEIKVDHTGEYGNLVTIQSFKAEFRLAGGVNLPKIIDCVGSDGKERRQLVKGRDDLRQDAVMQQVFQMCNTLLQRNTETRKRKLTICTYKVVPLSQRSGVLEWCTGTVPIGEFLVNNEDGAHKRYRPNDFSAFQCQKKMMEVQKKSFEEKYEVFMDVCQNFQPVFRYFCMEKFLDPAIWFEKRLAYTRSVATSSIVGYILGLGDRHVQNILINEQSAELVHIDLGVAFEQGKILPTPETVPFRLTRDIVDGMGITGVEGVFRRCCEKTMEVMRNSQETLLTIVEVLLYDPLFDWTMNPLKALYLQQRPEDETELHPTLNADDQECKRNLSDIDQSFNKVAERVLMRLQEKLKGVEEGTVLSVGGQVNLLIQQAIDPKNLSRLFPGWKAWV
Sequence of UniProt P25705 (P25705 whole entry, looked up): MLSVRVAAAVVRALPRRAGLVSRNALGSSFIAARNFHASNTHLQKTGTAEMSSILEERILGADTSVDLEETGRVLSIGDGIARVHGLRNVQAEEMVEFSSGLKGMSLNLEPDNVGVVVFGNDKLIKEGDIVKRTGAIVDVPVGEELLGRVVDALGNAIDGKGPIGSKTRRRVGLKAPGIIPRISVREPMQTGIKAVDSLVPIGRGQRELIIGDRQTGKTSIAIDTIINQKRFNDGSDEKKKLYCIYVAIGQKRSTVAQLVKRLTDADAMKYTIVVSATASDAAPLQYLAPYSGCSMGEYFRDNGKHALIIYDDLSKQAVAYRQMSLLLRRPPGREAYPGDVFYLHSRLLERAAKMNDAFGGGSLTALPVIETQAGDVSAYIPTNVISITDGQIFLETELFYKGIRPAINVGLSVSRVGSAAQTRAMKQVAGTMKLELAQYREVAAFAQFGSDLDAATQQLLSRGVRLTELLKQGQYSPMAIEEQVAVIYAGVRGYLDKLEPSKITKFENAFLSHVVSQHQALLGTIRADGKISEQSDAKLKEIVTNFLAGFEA
Sequence of UniProt P04075 (P04075 whole entry, looked up): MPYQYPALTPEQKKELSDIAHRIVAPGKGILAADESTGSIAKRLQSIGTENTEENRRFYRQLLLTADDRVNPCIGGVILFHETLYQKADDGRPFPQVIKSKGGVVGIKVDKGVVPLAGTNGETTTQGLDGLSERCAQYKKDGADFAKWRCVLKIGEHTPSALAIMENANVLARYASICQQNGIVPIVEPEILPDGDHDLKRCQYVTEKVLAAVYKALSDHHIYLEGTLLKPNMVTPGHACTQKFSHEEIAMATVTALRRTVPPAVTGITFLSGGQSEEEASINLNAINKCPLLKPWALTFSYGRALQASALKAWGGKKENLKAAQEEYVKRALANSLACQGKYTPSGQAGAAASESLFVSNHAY
Sequence of UniProt P09525 (P09525 whole entry, looked up): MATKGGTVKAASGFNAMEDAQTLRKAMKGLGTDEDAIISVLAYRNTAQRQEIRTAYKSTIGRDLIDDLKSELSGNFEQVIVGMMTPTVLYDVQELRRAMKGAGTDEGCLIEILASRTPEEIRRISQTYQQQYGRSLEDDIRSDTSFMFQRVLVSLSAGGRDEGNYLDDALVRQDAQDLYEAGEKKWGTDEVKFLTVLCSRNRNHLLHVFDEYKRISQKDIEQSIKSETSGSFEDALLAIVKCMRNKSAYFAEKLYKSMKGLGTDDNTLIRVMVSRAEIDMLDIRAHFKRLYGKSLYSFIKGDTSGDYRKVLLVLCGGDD
Sequence of UniProt O00244 (O00244 whole entry, looked up): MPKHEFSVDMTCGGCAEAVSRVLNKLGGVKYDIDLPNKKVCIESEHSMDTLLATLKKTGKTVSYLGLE

Target	probe-labelled cysteine peptide fold change (10 µM)	probe-labelled cysteine peptide fold change (50 µM)
AIP_O00170_121+122_HCCGVAQMR (UniProt O00170)	-0.298	-1.16
ARNT_P27540_269_CGSSSVDPVSVNR (UniProt P27540)	-0.375	-0.756
ATM_Q13315_1396_ATFAYISNCHK (UniProt Q13315)	-1.94	-2.52
AIP_O00170_122_HCCGVAQMR (UniProt O00170)	-0.267	-2.09
AIDA_Q96BJ3_69_IATCLELR (UniProt Q96BJ3)	-0.123	-0.606
AFTPH_Q6ULP2_659_IFEACFPSILVPDAEEEVTSLK (UniProt Q6ULP2)	0.0219	-0.0706
ARHGAP45_Q92619_809_LCQAFENGK (UniProt Q92619)	0.077	0.0355
AKAP8_O43823_395_IQFACSVCK (UniProt O43823)	0.0747	-0.348
ALDH9A1_P49189_355_VLCGGDIYVPEDPK (UniProt P49189)	-0.105	0.0431
ANAPC1_Q9H1A4_1630_LLVPVDVDTNTPCYALLEVTYK (UniProt Q9H1A4)	-0.151	0.155
AKR7A2_O43488_132+156_RLQCPQVDLFYLHAPDHGTPVEETLHACQR (UniProt O43488)	-0.245	-0.374
ATOX1_O00244_41_VCIESEHSMDTLLATLKK (UniProt O00244)	0.237	-0.215
ACTR3B_Q9P1U1_408_DYEEYGPSICR (UniProt Q9P1U1)	0.154	0.0944
ALDOA_P04075_339_RALANSLACQGK (UniProt P04075)	-0.187	-0.104
AKR1B1_P15121_299+304_VCALLSCTSHK (UniProt P15121)	-0.497	-2.06
APBB1IP_Q7Z5R6_401_YLCCDDTR (UniProt Q7Z5R6)	-0.318	-0.372
ATP2B1_P20020_547_TECALLGLLLDLKR (UniProt P20020)	-0.138	-0.507

Target	probe-labelled cysteine peptide fold change (10 µM)	probe-labelled cysteine peptide fold change (50 µM)
ALCAM_Q13740_270_CLGNGNPPPEEFLFYLPGQPEGIR (UniProt Q13740)	-0.0239	0.0758
AKR1B1_P15121_45_HIDCAHVYQNENEVGVAIQEK (UniProt P15121)	0.0652	-0.0317
ALDH9A1_P49189_45_VIATFTCSGEK (UniProt P49189)	-0.00832	0.0216
ASCC3_Q8N3C0_366_KAGEDLEVSEGLMCFDPK (UniProt Q8N3C0)	-0.217	-0.375
ANLN_Q9NQW6_978_CQVNSSVEER (UniProt Q9NQW6)	0.153	0.239
ANAPC1_Q9H1A4_1074_LLQLCQR (UniProt Q9H1A4)	-0.0436	0.000425
AKR1B1_P15121_304_VCALLSCTSHK (UniProt P15121)	-0.547	-2.08
ATIC_P31939_575_VVIEACDELGIILAHTNLR (UniProt P31939)	0.103	0.126
ALG13_Q9NP73_86_ADLVISHAGAGSCLETLEK (UniProt Q9NP73)	-0.211	-0.753
ATP5F1A_P25705_244_KLYCIYVAIGQK (UniProt P25705)	-1.08	0.236
ATAD1_Q8NBU5_229_AQFMSLWDGLDTDHSCQVIVMGATNRPQDLDSAIMR (UniProt Q8NBU5)	0.117	0.088
ARHGEF7_Q14155_490_TLGNVTYMSQVLIQCAGSEEK (UniProt Q14155)	-0.204	-1.18
ALDH18A1_P54886_674_SLRTEYGDLELCIEVVDNVQDAIDHIHK (UniProt P54886)	0.115	-0.188
ARHGAP25_P42331_448_CFLTSAFQGANSSK (UniProt P42331)	-0.526	-1.52
ATP2B1_P20020_463+473_HLDACETMGNATAICSDK (UniProt P20020)	-0.241	0.05
ANXA4_P09525_315_KVLLVLCGGDD (UniProt P09525)	-0.0611	-0.661
AKR1B1_P15121_299_VCALLSCTSHK (UniProt P15121)	-0.208	-2.38
